Dicer inh: inhibitors of human Dicer processing of pre-microRNA. Q9UPY3. cat-ELCCA pre-miR-21 Dicer processing, chemiluminescence; stronger effect = higher value. 47,000 compounds, 6% hits. z-score at 25 µM; in the data active = z-score above about 3, passing the limit was not always enough;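 note: plate controls were vehicle for no effect and no enzyme for full effect; higher signal means more uncleaved substrate so more Dicer inhibition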
Target sequence (Q9UPY3 whole entry, looked up): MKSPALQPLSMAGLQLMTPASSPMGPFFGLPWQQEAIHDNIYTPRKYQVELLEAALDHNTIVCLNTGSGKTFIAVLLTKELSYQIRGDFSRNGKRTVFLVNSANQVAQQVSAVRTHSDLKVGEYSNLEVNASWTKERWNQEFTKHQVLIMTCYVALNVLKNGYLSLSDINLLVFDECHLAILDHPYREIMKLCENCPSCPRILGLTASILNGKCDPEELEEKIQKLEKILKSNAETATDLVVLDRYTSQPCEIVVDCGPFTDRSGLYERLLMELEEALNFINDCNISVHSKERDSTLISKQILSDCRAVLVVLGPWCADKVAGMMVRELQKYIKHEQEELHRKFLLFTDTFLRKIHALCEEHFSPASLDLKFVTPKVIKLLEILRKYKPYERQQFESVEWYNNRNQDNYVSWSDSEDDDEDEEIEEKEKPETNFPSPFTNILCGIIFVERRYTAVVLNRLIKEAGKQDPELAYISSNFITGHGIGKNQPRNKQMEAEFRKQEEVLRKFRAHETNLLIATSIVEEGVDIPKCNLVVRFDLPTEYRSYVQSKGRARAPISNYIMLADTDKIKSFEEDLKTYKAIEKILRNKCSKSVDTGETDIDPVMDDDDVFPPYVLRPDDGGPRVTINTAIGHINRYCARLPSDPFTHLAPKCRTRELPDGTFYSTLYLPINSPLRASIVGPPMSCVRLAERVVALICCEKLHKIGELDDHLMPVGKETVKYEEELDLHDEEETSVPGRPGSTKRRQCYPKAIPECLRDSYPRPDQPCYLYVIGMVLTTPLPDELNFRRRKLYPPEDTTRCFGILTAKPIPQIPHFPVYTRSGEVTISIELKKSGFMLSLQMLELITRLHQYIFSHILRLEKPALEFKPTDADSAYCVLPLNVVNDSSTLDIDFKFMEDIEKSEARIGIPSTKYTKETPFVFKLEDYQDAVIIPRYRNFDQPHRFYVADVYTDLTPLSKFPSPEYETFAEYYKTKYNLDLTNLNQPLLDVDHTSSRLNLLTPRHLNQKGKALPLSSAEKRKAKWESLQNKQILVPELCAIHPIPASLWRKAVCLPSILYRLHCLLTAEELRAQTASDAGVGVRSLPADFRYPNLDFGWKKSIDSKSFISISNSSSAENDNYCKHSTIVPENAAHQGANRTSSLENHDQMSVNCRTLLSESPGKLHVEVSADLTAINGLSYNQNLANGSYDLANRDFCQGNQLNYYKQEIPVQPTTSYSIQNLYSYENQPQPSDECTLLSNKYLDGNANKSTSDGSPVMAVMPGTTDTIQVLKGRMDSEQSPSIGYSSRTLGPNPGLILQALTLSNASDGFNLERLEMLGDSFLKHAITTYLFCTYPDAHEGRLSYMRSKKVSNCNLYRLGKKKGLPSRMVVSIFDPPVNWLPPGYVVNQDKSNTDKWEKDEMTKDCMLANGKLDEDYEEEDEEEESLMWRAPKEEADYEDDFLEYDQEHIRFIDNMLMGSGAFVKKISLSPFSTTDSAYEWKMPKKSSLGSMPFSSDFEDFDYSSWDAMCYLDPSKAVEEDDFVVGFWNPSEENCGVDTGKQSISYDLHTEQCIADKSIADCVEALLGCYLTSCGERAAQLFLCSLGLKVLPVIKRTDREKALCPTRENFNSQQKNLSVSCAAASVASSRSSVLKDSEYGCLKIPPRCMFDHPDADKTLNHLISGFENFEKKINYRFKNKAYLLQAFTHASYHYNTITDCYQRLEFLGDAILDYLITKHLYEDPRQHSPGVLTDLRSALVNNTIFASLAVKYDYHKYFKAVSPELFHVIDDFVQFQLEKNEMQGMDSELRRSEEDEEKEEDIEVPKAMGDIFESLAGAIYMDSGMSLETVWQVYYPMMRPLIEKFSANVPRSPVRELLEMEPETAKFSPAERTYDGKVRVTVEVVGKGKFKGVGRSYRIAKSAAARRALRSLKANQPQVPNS
Active calls of the source: *. Only a selection was taken, and hits are over-represented in it overall.

SMILES	Dicer inh
O=c1oc2c(-c3cccc(F)c3)cc(O)cc2s1	5*
O=c1[nH]nc(SCc2ccccc2)c(=S)[nH]1	5.7
NN1CC(=O)N(c2cccc(C(F)(F)F)c2)CC1=O	1.2
O=C(Nc1ccc2c(c1)OCO2)c1cnn2c(C(F)(F)F)cc(-c3ccco3)nc12	-0.3
NN1CC(=O)N(c2ccccc2F)CC1=O	1.1
CCOc1ccc(-c2nc3cc(N)ccc3o2)cc1	1.5
O=C(Nc1csc(C(F)(F)F)c1-c1ccccc1)C(Cl)(Cl)Cl	-0.5
COc1cccc(OCC(O)Cn2c(C)nc3ccccc32)c1 (centres undefined)	0.76
Clc1ccc(CN2C3=NCCCN3c3ccccc32)cc1	0.55
CC1CN(c2ncnc3sc4c(c23)CCCC4)CC(C)O1 (centres undefined)	0.64
O=C1CCCC2=C1C(c1ccc3c(c1)OCO3)c1c([nH]n(-c3ccccc3)c1=O)N2 (centres undefined)	-1
COc1ccc(NC(=O)c2ccc([N+](=O)[O-])o2)cc1Cl	3.2*
CCCCNc1n[nH]c2c1CCc1ccccc1-2	0.76
O=C(CSc1nc2ccccc2nc1N1CCOCC1)N1CCN(c2ccc(F)cc2)CC1	3.9*
COc1ccc(-c2ccc(=O)[nH]n2)cc1	1.2
O=C(NCc1ccc2c(c1)OCO2)NC1CCCCC1	2.8
Clc1ccccc1CN1CCN(Cc2c[nH]c3ccccc23)CC1	4.5*
CCCCOC(=O)Nc1sc2c(c1C(=O)OC)CCC(C)C2 (centres undefined)	-1.2
Cc1cc(C(F)(F)F)nc2c(Br)c(C(C)(C)C)nn12	0.19
Cc1ccc(C2CC(C(F)(F)F)n3nc(C(=O)N(C)C4CCCCC4)cc3N2)cc1 (centres undefined)	-0.47
O=C(Nc1ccccc1F)NC1CCCc2ccccc21 (centres undefined)	4.6*
CC12CN3CC(C)(CN(C1)C3c1cc(Br)ccc1O)C2 (centres undefined)	0.72
Cc1cccc2c1N(C(=O)c1cc(C(F)(F)F)cc(C(F)(F)F)c1)CCC2	0.02
O=C(O)C1(c2ccccc2)CCCC1	2.4
O=C(N1CCN=C1c1ccccc1)N1c2ccccc2Sc2ccccc21	-0.42
SMILES	Dicer inh
CC(=O)Nc1ccc(NC(=O)C2CC2(C)C)cc1 (centres undefined)	2.1
CCOC(=O)/C(C#N)=C/NN(C)c1ccccc1[N+](=O)[O-]	-0.25
Cn1c(=O)c2c(ncn2CC(=O)NCc2cccnc2)n(C)c1=O	1.8
O=C(Oc1ccc2c(=O)c(-c3ccc(Cl)cc3)c(C(F)(F)F)oc2c1)N1CCOCC1	4*
CS(=O)(=O)N(Cc1ccccc1)Cc1ccccc1N1CCC(C(=O)O)CC1	-0.02
CCCCC(=O)N(c1ccc2oc(=O)sc2c1)S(=O)(=O)c1cc(OC)ccc1OC	5.2*
COc1ccc(/C(C#N)=C2C=C/C(=N\O)C(Cl)=C\2)cc1	1.4
COc1ccccc1N1CCN(S(=O)(=O)c2ccccc2)CC1	0.58
Cc1cc(Cl)ccc1NC(c1cccnc1)c1ccc2cccnc2c1O (centres undefined)	11*
Cc1ccc(Oc2c(C)nc(C)[nH]c2=O)cc1	-0.07
CCCC(=O)Nc1sc2c(c1C(=O)OC)CCC2	0.71
Cc1ccc(NC(=O)N2C(=O)C3(OCCO3)c3ccccc32)cc1	-1.1
Fc1ccc(NCc2cccnc2)cc1	3.2*
CN(/N=C/Cc1nnnn1-c1ccc(Cl)cc1)c1ccccc1	-1.1
Cc1ccc(OCCN2C(=O)C(=O)c3cc(C)ccc32)cc1	3.1*
c1cc(-c2nc3c4c5c(sc4ncn3n2)CCCCC5)ccn1	0.59
O=C(CN1CCOCC1)N1c2ccccc2CCc2ccccc21	2.6
Cc1ccc(-c2nc(S(=O)(=O)c3ccc(Cl)cc3)c(N3CCOCC3)o2)cc1	-0.64
COc1ccccc1-c1noc(CSc2nc3ccc(C)cc3[nH]2)n1	0.27
COc1cc(OC)c(Br)cc1Br	-0.72
CC(C)(C)C(=S)Nc1cccc(Cl)c1	-4.9
Cc1[nH]c2ccccc2c(=O)c1CN(C)C	-0.83
CC(=O)Nc1ccc(Oc2nc(-c3ccccc3)ns2)cc1	1.3
FC(F)(F)c1cccnc1SCc1ccc(Cl)cc1	-1.6
COc1cc2ncnc(NC3CCN(Cc4ccccc4)CC3)c2cc1OC	-0.11
SMILES	Dicer inh
CCOc1cc(C2C(C(=O)OC)=C(C)NC3=C2C(=O)c2ccccc23)cc(Cl)c1O (centres undefined)	2.9
NC(N)=NC(N)=Nc1cc(Cl)cc(Cl)c1	-0.42
COc1ccc(-c2nnc(SCC(=O)OC(C)C)o2)cc1	3.1*
Cc1ccc(-c2nc(NCCCN(C)C)c3ccccc3n2)cc1	7.8
COc1ccc(C2c3c(oc4ccccc4c3=O)C(=O)N2c2nc(C)c(C)s2)cc1 (centres undefined)	-0.19
C=CCOc1ccc(/C(O)=C2/C(=O)C(=O)N(CCCN(C)C)C23C(=O)N(C)c2ccccc23)cc1C (centres undefined)	2.5
CCc1nnc(NC(=O)c2cc(Br)ccc2Cl)s1	0.34
COc1ccc(NC(=O)c2cc3nc(-c4ccco4)cc(C(F)(F)F)n3n2)cc1OC	-0.42
O=C(N=S1CCN(S(=O)(=O)c2ccc(Cl)cc2)CC1)c1ccc(Cl)cc1	-0.65
CCOC(=O)CSc1nnc2sc3ccccc3n12	1.2
Cn1c2c(c(=O)n(C)c1=O)CN(Cc1ccc(CN3CNc4c(c(=O)n(C)c(=O)n4C)C3)cc1)CN2	3.8*
COc1cc(-c2ccc(Cl)cc2)nc(N)n1	0.05
N#CCCSc1ccccc1NC(=O)/C=C/C(=O)O	-0.23
CC1(C)C2CCC(C2)C1(C)NC(=S)N/N=C/C=C/c1ccccc1 (centres undefined)	-1.4
CN(C)C(=S)NCc1cccs1	-0.61
O=C(O)c1ccc(-n2nnnc2SCC(=O)N2CCOCC2)cc1	0.41
Cc1cc(C)c2c(N)c(C(=O)c3ccccc3)sc2n1	-0.42
COc1ccc(-c2cc3c(=O)oc4ccccc4c3[nH]2)cc1	4*
Cc1cccc(-c2nnc(N)s2)c1	4.4*
O=C(Nc1ccccc1)c1ccc2ncccc2c1	2
COc1ccc(OC)c(-c2sccc2CC(=O)O)c1	3.8*
COc1ccc(C2Nc3ccc(C)cc3-c3cc(C)nn32)cc1OC (centres undefined)	2.7
CCCc1c(OCCCOc2ccc(OCC(=O)O)cc2)ccc(C(C)=O)c1O	0.58
Cc1ccc(NNC(=O)CCc2ccccc2)cc1Cl	-0.78
CCOC(=O)c1cnc2ccc(Cl)cc2c1Nc1ccc(N(C)C)cc1	3.8*
O=C(O)CCC(=O)N1c2ccccc2NC2=C(C(=O)CC(c3ccc(F)cc3)C2)C1c1cccnc1 (centres undefined)	0.12
CCOC(=O)c1nn(-c2ccccc2)c2nc(Nc3ccccc3)c(C(C)=O)c(=O)n12	-1.3
Cc1nc(-c2ccccc2)nc(SCc2ccccc2[N+](=O)[O-])c1C#N	1.2
O=C1CSC(=Nc2ccc(Cl)cc2)N1Cc1ccco1	-0.33
COc1ccc(CNCc2ccc(Br)cc2)c(OC)c1	0.88

Source: PubChem (Center for Chemical Genomics, University of Michigan)
